Measurements from PubChem BioAssay AID1159580 (chemical genetic matrix, 2015).
Where “and” joins values, the source holds several entries; their conditions need not be identical. Equal values may be shown once. Among all 5,500 compounds or so, about 2,000 (36%) were called active. Roughly 18% stayed inconclusive and do not appear here. No stated cut-off is given here; in the data, active means normalized growth mostly below about 0.91 (no sharp cut-off); inconclusive means no clear call, values can overlap the other calls; inactive means mostly above about 0.92. The list shows a part of the results.

Assay: chemical genetic growth profiling, strain panel (AID 1159580);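 further: tested at 20 µM; growth read once vehicle control cultures reached saturation at 30 °C; 1 = growth at the plate median or of vehicle wells; lower values mean less growth of the strain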
Settings: S. cerevisiae deletion strains, growth OD

Measured: normalized growth

Nc1ccncc1
inactive: locus YAL013W, strain DEP1, active compounds read low 1.02 and 1.01 | locus YAL021C, strain ccr4, active compounds read low 0.996 | locus YAL026C, strain drs2, active compounds read low 1 | locus YAL030W, strain snc1, active compounds read low 0.997 | locus YAL040C, strain CLN3, active compounds read low 0.997 | locus YBL061C, strain skt5, active compounds read low 0.99 | locus YBR009C, strain hhf1, active compounds read low 1 | locus YBR021W, strain FUR4, active compounds read low 1.02 | locus YBR023C, strain chs3, active compounds read low 0.993 | locus YBR171W, strain sec66, active compounds read low 0.979 | locus YBR229C, strain ROT2, active compounds read low 0.985 | locus YBR231C, strain swc5, active compounds read low 0.994 | locus YBR279W, strain paf1, active compounds read low 0.998 | locus YCL011C, strain gbp2, active compounds read low 0.995 | locus YCL016C, strain dcc1, active compounds read low 1 | locus YCL029C, strain bik1, active compounds read low 0.973 | locus YCL061C, strain MRC1 (second series), active compounds read low 1 | locus YCL061C, strain MRC1, active compounds read low 0.99 | locus YCL069W, strain vba3, active compounds read low 0.998 | locus YCR088W, strain abp1, active compounds read low 0.981 | locus YDL005C, strain med2, active compounds read low 0.991 | locus YDL035C, strain GPR1, active compounds read low 1.03 | locus YDL040C, strain nat1, active compounds read low 0.989 | locus YDL074C, strain BRE1, active compounds read low 1.05 | locus YDL101C, strain DUN1, active compounds read low 1.01 | locus YDL134C, strain PPH21, active compounds read low 1.02 | locus YDL185W, strain tfp1, active compounds read low 0.981 | locus YDL192W, strain arf1, active compounds read low 0.98 | locus YDR001C, strain nth1, active compounds read low 0.991 | locus YDR069C, strain doa4, active compounds read low 1 | locus YDR101C, strain arx1, active compounds read low 0.972 | locus YDR137W, strain rgp1, active compounds read low 1 | locus YDR150W, strain NUM1, active compounds read low 1.02 | locus YDR159W, strain sac3, active compounds read low 1 | locus YDR162C, strain NBP2, active compounds read low 1.01 | locus YDR195W, strain ref2 1.01 | locus YDR297W, strain sur2, active compounds read low 1 | locus YDR318W, strain mcm21, active compounds read low 0.955 | locus YDR334W, strain swr1, active compounds read low 0.997 | locus YDR335W, strain msn5, active compounds read low 0.997 | locus YDR363W, strain ESC2, active compounds read low 1.01 | locus YDR388W, active compounds read low 0.965 | locus YDR392W, strain spt3, active compounds read low 0.994 | locus YDR502C, strain sam2, active compounds read low 0.968 | locus YEL003W, strain gim4, active compounds read low 1 | locus YEL037C, strain rad23, active compounds read low 0.989 | locus YEL061C, strain CIN8 (second series), active compounds read low 0.994 | locus YEL061C, strain CIN8, active compounds read low 1.01 | locus YER002W, strain NOP16, active compounds read low 1.01 | locus YER015W, strain faa2, active compounds read low 0.995 | locus YER016W, strain bim1, active compounds read low 0.995 | locus YER110C, active compounds read low 0.973 | locus YER111C, strain swi4, active compounds read low 0.987 | locus YER155C, strain BEM2 (second series), active compounds read low 0.947 | locus YER155C, strain BEM2, active compounds read low 1.01 | locus YER167W, strain BCK2, active compounds read low 1.02 | locus YFR010W, strain ubp6, active compounds read low 0.996 | locus YGL078C, strain dbp3, active compounds read low 0.982 | locus YGL086W, strain mad1, active compounds read low 0.975 | locus YGL167C, strain pmr1, active compounds read low 0.992 | locus YGL173C, strain kem1, active compounds read low 0.99 | locus YGL227W, strain vid30, active compounds read low 0.98 | locus YGL240W, strain doc1, active compounds read low 1 | locus YGL248W, strain PDE1, active compounds read low 1.02 | locus YGL253W, strain hxk2, active compounds read low 1 | locus YGR078C, strain PAC10, active compounds read low 1.02 and 1.01 | locus YGR135W, strain pre9, active compounds read low 0.971 | locus YGR229C, strain SMI1, active compounds read low 1.01 and 1 | locus YGR252W, strain gcn5, active compounds read low 0.92 | locus YHR013C, strain ard1, active compounds read low 0.999 | locus YHR027C, strain rpn1, active compounds read low 0.998 | locus YHR030C, strain SLT2, active compounds read low 1.01 and 0.98 | locus YHR079C, strain IRE1 (second series), active compounds read low 0.965 | locus YHR079C, strain IRE1, active compounds read low 0.961 | locus YHR094C, strain hxt1, active compounds read low 0.974 | locus YHR129C, strain ARP1, active compounds read low 1.01 | locus YHR142W, strain chs7, active compounds read low 0.993 | locus YHR200W, strain rpn10, active compounds read low 0.96 | locus YIL066C, strain RNR3, active compounds read low 1.03 | locus YIL073C, strain SPO22, active compounds read low 0.993 | locus YIL125W, strain kgd1, active compounds read low 0.991 | locus YIR030C, strain dcg1, active compounds read low 0.975 | locus YJL092W, strain hpr5, active compounds read low 0.99 | locus YJL095W, strain BCK1 (second series), active compounds read low 0.991 | locus YJL095W, strain BCK1, active compounds read low 0.978 and 0.981 | locus YJL115W, strain asf1, active compounds read low 0.984 | locus YJL129C, strain trk1, active compounds read low 0.988 | locus YJL134W, strain LCB3, active compounds read low 1.01 | locus YJL154C, strain vps35, active compounds read low 0.992 | locus YJL164C, strain tpk1, active compounds read low 1.01 | locus YJL166W, strain qcr8, active compounds read low 0.989 | locus YJL168C, strain set2, active compounds read low 0.963 | locus YJL187C, strain SWE1 (second series), active compounds read low 1.03 | locus YJL187C, strain SWE1, active compounds read low 1 | locus YJR043C, strain POL32, active compounds read low 1 | locus YJR066W, strain TOR1, active compounds read low 0.917
